“And” between values parts separate entries of the source, which are not always exact repeats. Equal entries are not always repeated. Results filed as inconclusive are left out. Some structures have more than one record in an assay (separate samples or runs), and their calls can disagree. The source made the active and inactive calls. The call rests on the fitted dose curve; in most records, active means well fitted cell-killing curve with a large enough effect; inconclusive means small, poorly fitted or top-dose-only effect, or effect the other way; inactive means flat fitted curve, though single readings scatter. Non-standard residues stand in square brackets, D forms with d. Residues, ends and D or L forms follow the SMILES beside them. *: point of attachment. Sta = CC(C)C[C@H](N)[C@@H](O)CC(=O)O; Isovaleryl = CC(C)CC(=O)*
System: Es-2
Experiment: Primary qHTS to identify gynecologic anti-cancer compounds using libraries of approved drugs and bioactive compounds (AID 1345084); further: nearly all actives have a fitted effect of over 55% in size
Details: Gynecologic cancer cell panel viability, ATPlite luminescence, 48 h; series mostly up to 57.5 µM; activity change, negative = cytotoxicity: at the top concentration
Outline: (§1)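 Cells, 1,000 per well, plated 16 h, then exposed 48 h at 37 C to compounds. Viability by ATPlite luminescence after 15 min at room temperature.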
On the % scale 0 is the no-effect control and ±100 the full control effect; potency means the concentration at half of the fitted maximal effect.

SMILES | activity change, negative = cytotoxicity | Potency
CS(=O)(=O)OCCCCOS(C)(=O)=O | 7.35% (inactive) | 
COc1cc(Nc2c(C#N)cnc3cc(OCCCN4CCN(C)CC4)c(OC)cc23)c(Cl)cc1Cl |  | 6.31 µM (active) and 14.1 µM (active)
CC(C)c1ccc2oc3nc(N)c(C(=O)O)cc3c(=O)c2c1 |  | 7.08 µM (active)
CN(C)C(=O)COC(=O)Cc1ccc(OC(=O)c2ccc(N=C(N)N)cc2)cc1 | 6.25% (inactive) | 
Cc1cc2c(s1)Nc1ccccc1N=C2N1CCN(C)CC1 |  | inactive
Cc1cc(C2CCCCC2)n(O)c(=O)c1 |  | 14.1 µM (active)
CC1=C(C)C(=O)C(C(CCCCCC(=O)O)c2ccccc2)=C(C)C1=O (stereo not given) | -0.556% (inactive) | 
CC(=O)NC[C@H]1CN(c2ccc(N3CCOCC3)c(F)c2)C(=O)O1 | 3.12% (inactive) | 
NNc1nncc2ccccc12 | -14.6% [at 25.3 µM] (inactive) | 
CC(S)C(=O)NCC(=O)O (stereo not given) | 5.85% (inactive) | 
Cc1ccc(Nc2nccc(N(C)c3ccc4c(C)n(C)nc4c3)n2)cc1S(N)(=O)=O |  | inactive
Cc1c(C(=O)NN2CCCCC2)nn(-c2ccc(Cl)cc2Cl)c1-c1ccc(Cl)cc1 | 4.84% (inactive) | 
CCCc1cc(=O)[nH]c(=S)[nH]1 | 3.82% (inactive) | 
Clc1ccc(C(Cn2ccnc2)OCc2ccc(Sc3ccccc3)cc2)c(Cl)c1 (stereo not given) | -1.3% (inactive) | 
COCCCOc1ccnc(CS(=O)c2nc3ccccc3[nH]2)c1C (stereo not given) |  | inactive
CC[C@]1(O)C[C@H]2CN(CCc3c([nH]c4ccccc34)[C@@](C(=O)OC)(c3cc4c(cc3OC)N(C=O)[C@H]3[C@@](O)(C(=O)OC)[C@H](OC(C)=O)[C@]5(CC)C=CCN6CC[C@]43[C@@H]65)C2)C1 |  | 0.891 µM (active)
CC1(C)CCC(C)(C)c2cc(NC(=O)c3ccc(C(=O)O)cc3)ccc21 | 11.2% (inactive) | 
COc1ccccc1N1CCN(CCN(C(=O)C2CCCCC2)c2ccccn2)CC1 | -6.71% (inactive) | 

SMILES | activity change, negative = cytotoxicity | Potency
Cc1c(OCC(F)(F)F)ccnc1CS(=O)c1nc2ccccc2[nH]1 (stereo not given) | 0.72% (inactive) | 
COc1cc2c(N3CCN(C(=O)Nc4ccc(OC(C)C)cc4)CC3)ncnc2cc1OCCCN1CCCCC1 |  | inactive
CC(C)CC(=O)N[C@H](C(=O)N[C@H](C(=O)N[C@@H](CC(C)C)[C@@H](O)CC(=O)N[C@@H](C)C(=O)N[C@@H](CC(C)C)[C@@H](O)CC(=O)O)C(C)C)C(C)C (Isovaleryl-VV[Sta]A[Sta]-OH) | 8.33% (inactive) | 
Clc1ccc(C(Cn2ccnc2)OCc2ccsc2Cl)c(Cl)c1 (stereo not given) | -16.6% (inactive) | 
N=C(N)c1ccc2cc(OC(=O)c3ccc(N=C(N)N)cc3)ccc2c1 | -6.59% (inactive) | 
CCOC(=O)c1c(C)n(C)c2ccc(O)cc12 | -1.26% (inactive) | 
CN(C)C(=O)[C@H](O)[C@H](Cc1ccccc1)NC(=O)c1cc2cc(Cl)ccc2[nH]1 | 2.71% (inactive) | 
Cc1ccc(C(=O)c2cc(O)c(O)c([N+](=O)[O-])c2)cc1 | -10.9% (inactive) | 
O=C(O)c1cccc(-c2noc(-c3ccccc3F)n2)c1 |  | 3.16 µM (active) and 6.31 µM (active)
CCC1=C(C)CN(C(=O)NCCc2ccc(S(=O)(=O)NC(=O)NC3CCC(C)CC3)cc2)C1=O (stereo not given) |  | inactive
CC(=O)Nc1ccc(O)cc1 | 10.5% (inactive) | 
O=C(NOCC1CC1)c1ccc(F)c(F)c1Nc1ccc(I)cc1Cl | -25.7% (inactive) | 
Cc1cc(=O)c2c(O)c3c(O)cc(=O)c4c3c3c(cc(O)c1c23)C(C)(C)C=4O |  | 3.16 µM (active)
COc1cc(C(C)=O)ccc1OCCCN1CCC(c2noc3cc(F)ccc23)CC1 | -9.65% (inactive) | 
COc1cc2nc(N3CCN(C(=O)C4CCCO4)CC3)nc(N)c2cc1OC (stereo not given) | 1.11% (inactive) | 
Cc1ncc([N+](=O)[O-])n1CC(C)O (stereo not given) | 0.638% (inactive) | 
O=C(O)CCNC(=O)c1ccc(N=Nc2ccc(O)c(C(=O)O)c2)cc1 | 0.428% (inactive) | 

System: HeLa
Experiment: as above
Details: Gynecologic cancer cell panel viability, ATPlite luminescence, 48 h; series mostly up to 57.5 µM; activity change, negative = cytotoxicity: at the top concentration
Outline: as §1

SMILES | activity change, negative = cytotoxicity | Potency
CS(=O)(=O)OCCCCOS(C)(=O)=O | 1.04% (inactive) | 
COc1cc(Nc2c(C#N)cnc3cc(OCCCN4CCN(C)CC4)c(OC)cc23)c(Cl)cc1Cl |  | 25.1 µM (active) and inactive
CC(C)c1ccc2oc3nc(N)c(C(=O)O)cc3c(=O)c2c1 |  | 7.94 µM (active)
c1ccc2[nH]c(-c3cscn3)nc2c1 | -10.5% (inactive) | 
CN(C)C(=O)COC(=O)Cc1ccc(OC(=O)c2ccc(N=C(N)N)cc2)cc1 | 3.68% (inactive) | 
Cc1cc2c(s1)Nc1ccccc1N=C2N1CCN(C)CC1 |  | inactive
Cc1cc(C2CCCCC2)n(O)c(=O)c1 | -2.22% (inactive) | 
CC1=C(C)C(=O)C(C(CCCCCC(=O)O)c2ccccc2)=C(C)C1=O (stereo not given) | 3.45% (inactive) | 
CC(=O)NC[C@H]1CN(c2ccc(N3CCOCC3)c(F)c2)C(=O)O1 | 16% (inactive) | 
NNc1nncc2ccccc12 | -22.9% [at 25.3 µM] (inactive) | 
CC(S)C(=O)NCC(=O)O (stereo not given) | -5.87% (inactive) | 
Cc1c(C(=O)NN2CCCCC2)nn(-c2ccc(Cl)cc2Cl)c1-c1ccc(Cl)cc1 | -1.72% (inactive) | 
CCCc1cc(=O)[nH]c(=S)[nH]1 | 1.8% (inactive) | 
Clc1ccc(C(Cn2ccnc2)OCc2ccc(Sc3ccccc3)cc2)c(Cl)c1 (stereo not given) | 3.78% (inactive) | 
COCCCOc1ccnc(CS(=O)c2nc3ccccc3[nH]2)c1C (stereo not given) |  | inactive
CC[C@]1(O)C[C@H]2CN(CCc3c([nH]c4ccccc34)[C@@](C(=O)OC)(c3cc4c(cc3OC)N(C=O)[C@H]3[C@@](O)(C(=O)OC)[C@H](OC(C)=O)[C@]5(CC)C=CCN6CC[C@]43[C@@H]65)C2)C1 |  | 0.891 µM (active)
CC1(C)CCC(C)(C)c2cc(NC(=O)c3ccc(C(=O)O)cc3)ccc21 | -5.36% (inactive) | 
COc1ccccc1N1CCN(CCN(C(=O)C2CCCCC2)c2ccccn2)CC1 | 5.12% (inactive) | 

SMILES | activity change, negative = cytotoxicity | Potency
Cc1c(OCC(F)(F)F)ccnc1CS(=O)c1nc2ccccc2[nH]1 (stereo not given) | 0.608% (inactive) | 
COc1cc2c(N3CCN(C(=O)Nc4ccc(OC(C)C)cc4)CC3)ncnc2cc1OCCCN1CCCCC1 |  | inactive
CC(C)CC(=O)N[C@H](C(=O)N[C@H](C(=O)N[C@@H](CC(C)C)[C@@H](O)CC(=O)N[C@@H](C)C(=O)N[C@@H](CC(C)C)[C@@H](O)CC(=O)O)C(C)C)C(C)C (Isovaleryl-VV[Sta]A[Sta]-OH) | -9.08% (inactive) | 
Clc1ccc(C(Cn2ccnc2)OCc2ccsc2Cl)c(Cl)c1 (stereo not given) | 0.583% (inactive) | 
N=C(N)c1ccc2cc(OC(=O)c3ccc(N=C(N)N)cc3)ccc2c1 | -8.76% (inactive) | 
CCOC(=O)c1c(C)n(C)c2ccc(O)cc12 | -4.32% (inactive) | 
CN(C)C(=O)[C@H](O)[C@H](Cc1ccccc1)NC(=O)c1cc2cc(Cl)ccc2[nH]1 | -2.02% (inactive) | 
O=C(O)c1cccc(-c2noc(-c3ccccc3F)n2)c1 |  | 7.08 µM (active) and 10 µM (active)
CCC1=C(C)CN(C(=O)NCCc2ccc(S(=O)(=O)NC(=O)NC3CCC(C)CC3)cc2)C1=O (stereo not given) |  | inactive
CC(=O)Nc1ccc(O)cc1 | 14.2% (inactive) | 
OC(CN1CCN(c2cccc(Cl)c2)CC1)C(c1ccccc1)c1ccccc1 (stereo not given) | -0.282% (inactive) | 
O=C(NOCC1CC1)c1ccc(F)c(F)c1Nc1ccc(I)cc1Cl | -12.6% (inactive) | 
Cc1cc(=O)c2c(O)c3c(O)cc(=O)c4c3c3c(cc(O)c1c23)C(C)(C)C=4O |  | 2.24 µM (active)
COc1cc(C(C)=O)ccc1OCCCN1CCC(c2noc3cc(F)ccc23)CC1 | -7.93% (inactive) | 
COc1cc2nc(N3CCN(C(=O)C4CCCO4)CC3)nc(N)c2cc1OC (stereo not given) | -15.6% (inactive) | 
Cc1ncc([N+](=O)[O-])n1CC(C)O (stereo not given) | 3.52% (inactive) | 
O=C(O)CCNC(=O)c1ccc(N=Nc2ccc(O)c(C(=O)O)c2)cc1 | 2.84% (inactive) | 
